Drawing on PubChem BioAssay (NCI), this text covers growth inhibition for 27 molecules.

Assay [1] is described as follows: NCI Yeast Anticancer Drug Screen. Data for the rad50 strain (AID 155).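 Further: 0% = growth of vehicle-only cultures of the same strain.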 To be noted: S. cerevisiae rad50 strain growth inhibition; at 50.0 µM; active compounds read high. A digest of the protocol: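 DNA repair mutant yeast, compound exposure, growth read-out; inhibition is taken relative to vehicle.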
The nature of assay [2]: NCI Yeast Anticancer Drug Screen. Data for the mec2-1 strain (AID 157). To be noted: S. cerevisiae mec2-1 strain, at 50.0 µM, active compounds read high. A digest of the protocol: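 Test agents were screened against the mec2-1 yeast strain, with defined DNA repair or cell cycle alteration. Growth was scored as inhibition against vehicle-only controls.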
Assay [3] can be described thus: NCI Yeast Anticancer Drug Screen. Data for the mlh1 rad18 strain (AID 175). To be noted: S. cerevisiae mlh1 rad18 strain growth inhibition; at 50.0 µM; active compounds read high. A digest of the protocol: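 In this whole-cell yeast screen, a strain with altered DNA damage repair is challenged with compound, and its growth is measured against matched vehicle-treated controls.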

Assay [4] in a line: NCI Yeast Anticancer Drug Screen. Data for the sgs1 mgt1 strain (AID 161).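 Further: 0% = growth of cultures given vehicle only.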 To be noted: S. cerevisiae sgs1 mgt1 strain, at 50.0 µM, active compounds read high. A digest of the protocol:
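Genetically altered yeast, compound exposure, growth inhibition relative to vehicle.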

Assay [5] can be described thus: NCI Yeast Anticancer Drug Screen. Data for the bub3 strain (AID 167). To be noted: S. cerevisiae bub3 mutant strain, at 50.0 µM, active compounds read high. A digest of the protocol: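 In this screen, a yeast mutant lacking normal mitotic checkpoint function is challenged with compound. Relative growth versus vehicle gives the inhibition value.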
Assay [6] can be described thus: NCI Yeast Anticancer Drug Screen. Data for the cln2 rad14 strain (AID 165).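 Further: 0% = growth equal to vehicle treated cultures.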 To be noted: S. cerevisiae cln2 rad14 strain, at 50.0 µM, active compounds read high. A digest of the protocol: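 Growth of compound-exposed yeast (cln2 rad14 genotype) measured and expressed as inhibition relative to vehicle.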

About 79,000 compounds went through this panel and 15% of them were active in at least one assay; those are over-represented in the sample as a whole. Unmarked numbers belong to inactive results. Activity calls are given as the source filed them. No stated cut-off is given here; in the data, active means growth inhibition above about 70%; inactive means the rest.

For the molecule `COc1ccc(NCc2ccc(C)cc2)cc1`, the growth inhibition in assay [1] is -2.55%; in assay [2], -17.1%; in assay [3], 3.45%.
The corresponding values for `O=C1c2ccccc2C(=O)c2c1cccc2N1C(=O)C=CC1=O` are 51.2%, 37.9% and 63.7%.
On to `Nc1ccc2[nH]c(-c3ccccc3)cc(=O)c2c1`, for which the growth inhibition in assay [1] is -38%; in assay [2], -33.8%; in assay [3], -15.9%.
In the case of `O=S(=O)(O)c1cc(O)c2c(O)cc(S(=O)(=O)O)cc2c1`, the growth inhibition in assay [1] is -0.75%; in assay [4] it was -21.2%; in assay [5] it was -8.1%; in assay [3], -4.7%.
Consider `O=[N+]([O-])c1cccc(S(=O)(=O)OCCOc2ccccc2)c1`, for which the figures for the growth inhibition in assay [1], in assay [2] and in assay [3] were 30.7%, 4.15% and 17.6%, respectively.
For the molecule `N#CC1(C#N)C2CCCCC23OC(=N)C1(C#N)C(c1ccco1)O3` (stereo not given), the growth inhibition is 15.8% in assay [1]; -29.2% in assay [4]; -17.1% in assay [6]; -41.5% in assay [5]; -25.4% in assay [3].
For the molecule `O=C1NC(c2ccc3ccccc3c2)Nc2ccccc21` (stereo not given), the growth inhibition was -2.85% in assay [1], -9.2% in assay [2] and 19.1% in assay [3].
Take `COc1ccc(-c2coc3ccc4ccccc4c3c2=O)cc1OC`: the results for the growth inhibition in assay [1], in assay [2] and in assay [3] were 16%, -15.1% and 7.25%, respectively.
Turning to `CC(=O)C(/C=N/C(N)=O)=C(/C)O`, the growth inhibition is 5.4% in assay [1]; 3.75% in assay [4]; 2.75% in assay [6]; -2.3% in assay [5]; 2.55% in assay [3].
As to `COc1cc(C2N(c3ccccc3)CCN2c2ccccc2)cc(OC)c1OC`, the growth inhibition in assay [1] was 59%; in assay [2] it was 62.9%; in assay [3], 43.1%.
For the molecule `COc1ccc2c(c1C)CN1CCc3cc4c(cc3C1=C2)OCO4`, the growth inhibition in assay [1] is 23.1%; in assay [2], 17.4%; in assay [3] it was 61.1%.
As to `Cc1ccc(/C=N/Nc2nc3ccccc3s2)s1`, the growth inhibition in assay [1] was -24.5%; in assay [4], -9.55%; in assay [6] it was 0.7%; in assay [5], -12.1%; in assay [3] it was -11.2%.
Consider `COC(=O)C/C(=C/C=C1/C(=O)ON=C1C)c1c(C)[nH]oc1=O`, for which the growth inhibition was -10.9% in assay [1], -29.9% in assay [2] and -16.9% in assay [3].
On to `CC(=O)c1ccc(NC(=O)/C(CC(=O)/C=C/c2ccccc2)=N/NC(N)=S)cc1`, for which the growth inhibition is 37.1% in assay [1]; 23.9% in assay [4]; 16.3% in assay [6]; 35.1% in assay [5]; 9.65% in assay [3].
As to `Cc1cccc(C)c1NC(=S)N(C)C`, the figures for the growth inhibition in assay [1] and in assay [3] were -8.8% and 4.65%, respectively.
For the molecule `CC(=O)C1=C(C)N2C(=NC3=C(CCc4ccccc43)C2c2ccc(Cl)cc2)S1` (stereo not given), the growth inhibition was 25.9% in assay [1]; 6.85% in assay [4]; 6.25% in assay [6]; -6.9% in assay [5]; 1.5% in assay [3].
With `COc1ccc(C(C(N)=O)N2CCCC2)cc1` (stereo not given), the values for the growth inhibition in assay [1], in assay [2] and in assay [3] were 1%, -19.6% and 16.6%, respectively.
On to `C#Cc1c(-c2c[nH]c3ccccc23)ccc[n+]1C`, for which the growth inhibition in assay [1] was -12.5%; in assay [2], -36.1%; in assay [3], -24.4%.
`O=c1oc(-c2ccccc2)nc2cc(Cl)ccc12`: the values for the growth inhibition in assay [1] and in assay [3] were -0.3% and 1.35%, respectively.
For the molecule `COC(=O)/C=C\C(C#N)(C#N)N=Cc1ccsc1`, the growth inhibition in assay [1] was 67.9%; in assay [4], 79.8% (active); in assay [6] it was 29.6%; in assay [5], 74% (active); in assay [3], 87.6% (active).
Take `O=C(Nc1cccc(NC(=O)C(=O)C2CCC3=C(Sc4ccccc4N3)C2=O)n1)C(=O)C1CCC2=C(Sc3ccccc3N2)C1=O` (stereo not given): the growth inhibition in assay [1] is 2.5%; in assay [4], 3%; in assay [6], 5.2%; in assay [5], 29.9%; in assay [3], 1.2%.
Consider `Cc1ccc(COC(=O)c2cccnc2)cc1`, for which the growth inhibition in assay [1] is -16.4%; in assay [2] it was -18.6%; in assay [3], 8.65%.
For `COc1cc([C@H]2OC[C@H]3[C@@H]2CO[C@@H]3c2cc(OC)c3c(c2)OCO3)cc(OC)c1OC`, the growth inhibition was 17.1% in assay [1]; 1.25% in assay [4]; 21.7% in assay [6]; 39% in assay [5]; -80.7% in assay [3].
In the case of `c1ccc(N(c2ccccc2)c2ccccc2)cc1`, the growth inhibition in assay [1] is 5%; in assay [4], 1.9%; in assay [6] it was 7.1%; in assay [5], -10.4%; in assay [3], 4.05%.
`CCn1c(C)nc2cc(S(=O)(=O)CS(C)(=O)=O)ccc21`: the growth inhibition in assay [1] is 17%; in assay [2], -12.8%; in assay [3] it was 19.8%.
Turning to `Cc1nc2c(Cl)c(Cl)ccc2s1`, the growth inhibition is 3.6% in assay [1], -20.9% in assay [2] and 24.2% in assay [3].
On to `CC1=C2NCN(C)N=C2C(C#N)(C#N)C1(C#N)C#N`, for which the growth inhibition was 24% in assay [1]; -15.3% in assay [4]; 2.25% in assay [6]; -12.2% in assay [5]; -13.1% in assay [3].
